{"source": "PubChem BioAssay AID2017", "about": "(National Center for Advancing Translational Sciences (NCATS), 2009)", "note": "Records with an inconclusive call do not appear. Values without a mark were called inactive. Calls come from the whole dose curve; as a rule, active = well fitted curve in the direction sought with a large enough effect; inconclusive = small, poorly fitted or top-dose-only effect, or another doubt; inactive = no such curve, though single readings can be large or run the other way."}
{"system": "4-diphosphocytidyl-2-C-methyl-D-erythritol kinase IspE (bacterial, species not stated)", "test": "Confirmatory Assay for Inhibitors of Human Galactokinase (GALK): CDP-Me assay counterscreen", "settings": "ATP depletion, Kinase-Glo luminescence; series mostly up to 115 µM; activity change, negative = inhibition: at the top concentration", "summary_of_the_method": "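Luminescent read-out of ATP remaining (Kinase-Glo Plus) after 1 h at room temperature. Reaction: 0.25 ug/mL CDP-Me kinase, ATP 15 uM, CDP-ME 30 uM, HEPES pH8.0 buffer containing MgCl2, KCl, DTT and BSA.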", "units": {"activity change, negative = inhibition": "%"}}
{"compound": "COc1ccc(C/C(O)=C(\\C#N)c2nc3ccccc3s2)cc1", "activity change, negative = inhibition": -4.02}
{"compound": "O=C1CCCC2=C1C1(CCCCC1)N=C(Nc1nc3ccccc3o1)N2", "activity change, negative = inhibition": -2.3}
{"compound": "CCS(=O)(=O)C1=NN2C(=N)/C(=C\\c3ccc(OS(=O)(=O)c4ccccc4)cc3)C(=O)N=C2S1", "activity change, negative = inhibition": -28.5}
{"compound": "CCS(=O)(=O)C1=NSC2=NC(=O)/C(=C\\c3ccc(OS(=O)(=O)c4ccccc4)cc3)C(=N)N21", "activity change, negative = inhibition": -13.2}
{"compound": "Cc1nn(Cc2noc(C(=O)NCC3CCCO3)n2)c(C)c1Br", "note": "(stereo unspecified)", "activity change, negative = inhibition": -0.906}
{"compound": "S=c1[nH]nc(Cc2sc(-c3ccccc3)nc2-c2ccccc2)o1", "activity change, negative = inhibition": 1.28}
{"compound": "CCOc1cc(/C=C2/C(=N)N3C(=NC2=O)SN=C3S(C)(=O)=O)ccc1OS(=O)(=O)c1ccccc1", "activity change, negative = inhibition": -4.75}
{"compound": "O=S(=O)(NCc1cccs1)c1ccc(Br)s1", "activity change, negative = inhibition": 2.41}
{"compound": "Cc1[nH][nH]c(=O)c1C(c1ccc(-c2ccc(Cl)c(C(=O)O)c2)o1)c1c(C)[nH][nH]c1=O", "activity change, negative = inhibition": -6.09}
{"compound": "N#C/C(=C(/O)c1cc2ccccc2o1)c1nc2ccccc2s1", "activity change, negative = inhibition": -3.31}
{"compound": "O=C1ON=C(c2ccccc2)/C1=C/c1ccc(O)c(O)c1", "activity change, negative = inhibition": 2.47}
